{"source": "ChEMBL document CHEMBL3988442", "about": "“University of Dundee, Small-Polar-MMV Screening Library” (2021)", "note": "The whole screen tested about 48,000 compounds, of which about 13,000 (27%) showed an effect of 50% or more. The list shows a part of the results.", "data": [{"tested_on": "Wolbachia pipientis", "assay": "Anti-Wolbachia Cell-Based Screen", "assay_type": "functional", "parameters": "scale not given: in the data most compounds retested in dose-response had high values", "conditions": "5 µM", "units": {"Percent Effect": "%"}, "values": [{"smiles": "Cc1ccc(C(=O)NCCCN(C)S(C)(=O)=O)c(=O)[nH]1", "Percent Effect": -1.59}, {"smiles": "CS(=O)(=O)N1C[C@H](C(=O)Nc2cccnc2)C[C@H]2OCC[C@H]21.O=C(O)C(F)(F)F", "Percent Effect": -10.82}, {"smiles": "O=C(O)C(F)(F)F.O=C(O)C(F)(F)F.c1ccc(OC[C@]23COC[C@H]2CN(c2ncccn2)C3)nc1", "Percent Effect": -14.79}, {"smiles": "CCCN1CCC2(C1)c1ccccc1S(=O)(=O)N2Cc1ccccc1.O=C(O)C(F)(F)F", "note": "(stereo not given)", "Percent Effect": 16.14}, {"smiles": "Cc1nc(-c2ccccc2)c(C(=O)N2CCC3(CC(=O)NC3=O)C2)s1", "note": "(stereo not given)", "Percent Effect": -0.3979}, {"smiles": "Cc1nc(Nc2ccc(Cl)cn2)sc1C(=O)NCCCN1CCCCC1", "Percent Effect": -4.658}, {"smiles": "Cc1csc(CNC(=O)NCC(O)c2ccc(F)cc2F)n1", "note": "(stereo not given)", "Percent Effect": -0.3867}, {"smiles": "O=C(NCCN1CCOCC1)c1cc(-c2ccccc2Cl)[nH]n1", "Percent Effect": 0.5934}, {"smiles": "CC(C)c1cccc(NC(=O)N2CC(N(C)C)C2)c1", "Percent Effect": -4.396}, {"smiles": "COCCOCCNS(=O)(=O)C1CS(=O)(=O)c2ccccc21", "note": "(stereo not given)", "Percent Effect": 2.377}, {"smiles": "O=C(Cn1ccc2ncccc2c1=O)N1CCSCC1", "Percent Effect": -22.33}, {"smiles": "CC(C)S(=O)(=O)NCC1CCCN(C(=O)c2ccc3c(c2)OCCO3)C1", "note": "(stereo not given)", "Percent Effect": -10.13}, {"smiles": "COc1ccc(F)c(CN2CCCC(O)(CNCc3ccon3)C2=O)c1", "note": "(stereo not given)", "Percent Effect": -2.252}, {"smiles": "Cc1nn2c(N3CCC(O)C3)cc(-c3ccccc3)nc2c1C", "note": "(stereo not given)", "Percent Effect": 3.691}, {"smiles": "CSCC(=O)N1CCOC(c2nc(C(C)C)n[nH]2)C1", "note": "(stereo not given)", "Percent Effect": 117.1}, {"smiles": "COc1c(C2CCCN2C(=O)c2ccc(N(C)C)nn2)c(C)nn1C", "note": "(stereo not given)", "Percent Effect": 97.2}, {"smiles": "CCOCC1CN(C(=O)Cc2cccs2)Cc2ccnn2C1", "note": "(stereo not given)", "Percent Effect": -16.86}, {"smiles": "O=C(O)C(F)(F)F.O=C(O)C(F)(F)F.O=C(c1ccncc1F)N1Cc2nc(CN3CCCCC3)oc2C1", "Percent Effect": -18.26}, {"smiles": "CC(C)(C)C(O)CN1CCN(CC(=O)NC2CCOCC2)CC1", "note": "(stereo not given)", "Percent Effect": 4.367}, {"smiles": "Nc1nc2c(c(NC(=O)Nc3cccc(Cl)c3)n1)CCCC2", "Percent Effect": 7.303}, {"smiles": "CCOCCC(=O)Nc1cc(C(N)=O)ccc1N1CCCC(C)C1", "note": "(stereo not given)", "Percent Effect": -3.919}, {"smiles": "COCCN(C)Cc1ccc(OC)c(OC(F)F)c1", "Percent Effect": -5.242}, {"smiles": "CNC(=O)c1nc(COc2c(C)occc2=O)no1", "Percent Effect": 98.73}, {"smiles": "Cc1cccc(CN2Cc3ncn(C)c3C(COCC(=O)N(C)C)C2)n1.O=C(O)C(F)(F)F.O=C(O)C(F)(F)F.O=C(O)C(F)(F)F", "note": "(stereo not given)", "Percent Effect": 115.6}, {"smiles": "Cc1cc(C(=O)N2CCCC(n3cncn3)C2)nn1C", "note": "(stereo not given)", "Percent Effect": 113.3}, {"smiles": "CC(O)c1cccc(N2CCC3(CCC(=O)N(C4CCCC4)C3)CC2)n1", "note": "(stereo not given)", "Percent Effect": 47.1}, {"smiles": "Cc1cc(C(=O)N2CCc3ncnc(N4CCSCC4)c3CC2)[nH]n1", "Percent Effect": -7.195}, {"smiles": "NC(=O)c1cccc(NC(=O)CSc2ccc3c(c2)CCC3)c1", "Percent Effect": 10.83}, {"smiles": "COc1ccc(CN2CCC3(CC2)C(C(=O)O)CC(=O)N3C)cc1Cl", "note": "(stereo not given)", "Percent Effect": 2.306}, {"smiles": "Cc1noc(C)c1CN1CCN(C(=O)Cn2cncn2)CC1", "Percent Effect": -5.281}, {"smiles": "CCCn1nc2c(cc1=O)CN(CCCS(N)(=O)=O)CC2", "Percent Effect": -2.42}, {"smiles": "O=C(NCCCN1CCOCC1)C(OC1CCCC1)c1ccccc1", "note": "(stereo not given)", "Percent Effect": -5.979}, {"smiles": "CCc1nnc(C(C)N2CCN(CCC(C)(C)C)CC2)o1", "note": "(stereo not given)", "Percent Effect": 109.6}, {"smiles": "CCNC(=O)C1CCCN(C(=O)Nc2cc(C#N)ccc2OCC)C1", "note": "(stereo not given)", "Percent Effect": 2.708}, {"smiles": "Cc1ccn(-c2ccccc2NCc2scnc2C)n1", "Percent Effect": -9.292}, {"smiles": "CC(NC(=O)c1ccoc1)C(=O)N(C)Cc1ccsc1", "note": "(stereo not given)", "Percent Effect": 8.82}, {"smiles": "CC(C)CNC(=O)c1cccc(Oc2ccc3nncn3n2)c1", "Percent Effect": 96.36}, {"smiles": "CC1c2ncc(CN3CCN(C)CC3)n2CCN1Cc1ccsc1.O=C(O)C(F)(F)F.O=C(O)C(F)(F)F.O=C(O)C(F)(F)F", "note": "(stereo not given)", "Percent Effect": 104.7}, {"smiles": "CN(C)C(=O)CNC(CC(F)(F)F)c1ccc(F)cc1", "note": "(stereo not given)", "Percent Effect": -7.138}, {"smiles": "O=C(C1CCOC1)N1C[C@H]2CN(Cc3cccc(F)c3)C(=O)[C@H]2C1", "note": "(stereo not given in full)", "Percent Effect": 101.2}, {"smiles": "Cc1cc(C)n(CCCN(C)C(=O)CN2CC3(CCNCC3)OC2=O)n1", "Percent Effect": -7.554}, {"smiles": "CCc1ccc(CN(C)Cc2cnc(S(=O)(=O)CC)n2CCOC)cc1", "Percent Effect": -8.303}, {"smiles": "COC(=O)[C@@H]1C[C@@H](O)CN1Cc1ccn(-c2ccc(F)cc2)n1", "Percent Effect": -13.47}, {"smiles": "COCC(=O)N1CCC2(CC1)CC(COC)N(Cc1ccccn1)C2.O=C(O)C(F)(F)F", "note": "(stereo not given)", "Percent Effect": 100.7}, {"smiles": "CC(C)(C)CN1CCC(c2nccnc2Nc2cnccn2)CC1", "Percent Effect": 104.1}, {"smiles": "N#Cc1cccnc1Nc1ccc(N2CCC(C(N)=O)CC2)cc1", "Percent Effect": -22.12}, {"smiles": "Cc1csc(C2CCCCN2C(=O)c2cnn3ccc(C)nc23)n1", "note": "(stereo not given)", "Percent Effect": 2.073}, {"smiles": "COc1nc(C)ccc1CNC(=O)NC(C)Cc1c(C)nn(C)c1C", "note": "(stereo not given)", "Percent Effect": -7.556}, {"smiles": "C=C(C)CN(CC)Cc1nc(C(C)(C)C)no1", "Percent Effect": 1.625}, {"smiles": "COCCn1ccnc1-c1cc(CN2CCCCC2)cs1", "Percent Effect": -8.994}, {"smiles": "N#Cc1ccccc1CN1CCc2sccc2C1", "Percent Effect": -11.84}, {"smiles": "O=C1CCC(C(=O)N(Cc2ccsc2)CC2CCCO2)=NN1", "note": "(stereo not given)", "Percent Effect": 39.45}, {"smiles": "O=C(O)CC(NC(=O)c1cc(Br)c[nH]1)c1ccccc1", "note": "(stereo not given)", "Percent Effect": 7.291}, {"smiles": "O=C(NCc1ccc(C(=O)N2CCCC2)cc1)c1cn2c(n1)CNCC2", "Percent Effect": -4.939}, {"smiles": "Cc1ccccc1-c1cc(CC2(C(=O)O)CCOCC2)on1", "Percent Effect": 97.16}, {"smiles": "COc1cc(C(=O)N2CC(Oc3ccccc3Cl)C2)ccn1", "Percent Effect": -4.351}, {"smiles": "Cc1nc(-c2ccc(S(=O)(=O)N3CCSC3)cc2)co1", "Percent Effect": -2.878}, {"smiles": "CC(C)Cc1nc(CN2CCC3(CCCO3)CCC2=O)no1", "note": "(stereo not given)", "Percent Effect": -10.71}, {"smiles": "CCCNC(=O)CCC(=O)Nc1ccc(-n2cncn2)c(F)c1", "Percent Effect": -8.923}, {"smiles": "O=C(O)C(F)(F)F.O=C(O)C(F)(F)F.O=C(O)C(F)(F)F.c1ccc(CN2Cc3[nH]nc(COc4cccnc4)c3C2)nc1", "Percent Effect": 6.723}, {"smiles": "COc1cc(C)cc(OC)c1C(C(=O)O)N(C)Cc1c(C)nn(C)c1C", "note": "(stereo not given)", "Percent Effect": 77.2}, {"smiles": "CCNC(=O)C1CCCN(c2ccc(C#N)cc2C(F)(F)F)C1", "note": "(stereo not given)", "Percent Effect": -8.319}, {"smiles": "O=C(CCC1CCCO1)NCc1ccc(Br)cc1F", "note": "(stereo not given)", "Percent Effect": 24.29}, {"smiles": "CN(C)CCCn1ccc(-c2cccc(-c3cncnc3)c2)n1", "Percent Effect": -27.48}, {"smiles": "CCSCc1cccc(NC2CCN(C)C2=O)c1", "note": "(stereo not given)", "Percent Effect": -4.409}, {"smiles": "O=C1CSCN1Cc1nc(-c2ccc(N3CCCCC3)cc2)no1", "Percent Effect": -5.803}, {"smiles": "CCn1nc(C(C)C)cc1C(=O)N1CCOc2ccc(OC)cc21", "Percent Effect": 10.42}, {"smiles": "CC(C)c1ncc2c(n1)CN(CC(=O)Nc1ccncc1)CC2", "Percent Effect": 121.8}, {"smiles": "Cc1sc(NC(=O)CN(C)S(C)(=O)=O)c(C#N)c1C", "Percent Effect": 5.3}, {"smiles": "COc1cc(C2C3=C(COC3=O)Nc3[nH]nc(C)c32)cc(Br)c1O", "note": "(stereo not given)", "Percent Effect": 6.444}, {"smiles": "Cc1cnn(CC2CCCN2C(=O)c2ccc(F)cc2Cl)c1", "note": "(stereo not given)", "Percent Effect": 118}, {"smiles": "O=C(NCC[S+]([O-])c1ccccc1)c1ccc2[nH]c(=O)[nH]c2c1", "note": "(stereo not given)", "Percent Effect": 103.1}, {"smiles": "Cc1sc2ncnc(N3CCCC3Cn3cccn3)c2c1C", "note": "(stereo not given)", "Percent Effect": 126.3}, {"smiles": "CN1CCC(Cc2noc(-c3cccc(OCC(N)=O)c3)n2)CC1", "Percent Effect": 14.54}, {"smiles": "COc1ccc2[nH]cc(C(=O)N3C[C@@H](O)[C@H](NS(C)(=O)=O)C3)c2c1", "Percent Effect": 146.2}, {"smiles": "COC(=O)CCc1c(C)nc2cc(O)nn2c1C", "Percent Effect": 10.93}, {"smiles": "CN1CCN(Cc2cn3c(n2)CN(C(=O)c2ccccn2)CC3)CC1.O=C(O)C(F)(F)F.O=C(O)C(F)(F)F.O=C(O)C(F)(F)F", "Percent Effect": 6.364}, {"smiles": "O=C(CN1CCCC1c1nc(-c2ccccn2)no1)N1CCOCC1", "note": "(stereo not given)", "Percent Effect": -3.547}, {"smiles": "O=C(NCCn1ccnc1-c1cc2n(n1)CCNC2)c1ccc(F)cc1", "Percent Effect": 10.43}, {"smiles": "COCCN(CCOC)C(=O)c1ccc(Cn2nc(C)cc2C)cc1", "Percent Effect": -2.502}, {"smiles": "NS(=O)(=O)NCc1cc(-c2ccco2)n(CC(F)(F)F)n1", "Percent Effect": 112.6}, {"smiles": "COc1cc(N2C[C@@H]3COC[C@@H](Cc4nc(C)no4)[C@@H]3C2)ncn1", "Percent Effect": 118.7}, {"smiles": "O=C(CSC1=NS(=O)(=O)c2cc(F)ccc2N1)Nc1ccc(Cl)c(Cl)c1", "Percent Effect": 112.6}, {"smiles": "COc1ccc(C2CCCN2C(=O)NCCNc2ncccn2)cc1", "note": "(stereo not given)", "Percent Effect": -12.53}, {"smiles": "CC(CNC(=O)c1cc(Cn2cnc3ccccc32)[nH]n1)N1CCCC1", "note": "(stereo not given)", "Percent Effect": 2.077}, {"smiles": "Cn1nc(CN2CCCCC2)c2c1CN(C(=O)Nc1cccc(F)c1)C2", "Percent Effect": -11.17}, {"smiles": "Cc1ccc(C)c2c(O)cc(CN3CCC(=O)NCC3C)nc12", "note": "(stereo not given)", "Percent Effect": -0.2793}, {"smiles": "Cc1nc(C2CCCN2C(=O)CCOCc2ccccc2)no1", "note": "(stereo not given)", "Percent Effect": 99.19}, {"smiles": "CNC(=O)[C@H]1C[C@@H]2CN(S(=O)(=O)c3ccc(F)cc3)C[C@@H]2N1C.O=C(O)C(F)(F)F", "Percent Effect": -8.738}, {"smiles": "O=C(NCCc1ccsc1)c1ccoc1", "Percent Effect": 7.959}, {"smiles": "O=C(NCCc1ccncc1)[C@@H]1CC[C@@H]2[C@@H](CCN2Cc2ccco2)O1.O=C(O)C(F)(F)F.O=C(O)C(F)(F)F", "Percent Effect": -6.425}, {"smiles": "CC(C)c1nc2n(n1)CC(NCc1nnnn1C1CC1)CC2", "note": "(stereo not given)", "Percent Effect": 8.252}, {"smiles": "CCOCCN1CCN(CC(=O)N2CCC2)CC1CC", "note": "(stereo not given)", "Percent Effect": 109.6}, {"smiles": "CS(=O)(=O)c1cccc(S(=O)(=O)NC(=O)CCC2CCCCC2)c1", "Percent Effect": -13.77}, {"smiles": "CCN(Cc1noc(CC(C)C)n1)Cc1ccccc1C", "Percent Effect": 1.611}, {"smiles": "O=C(NCC(O)c1cccc(F)c1)C1CCN(C2CCCCC2)CC1", "note": "(stereo not given)", "Percent Effect": -12.87}, {"smiles": "O=C(Nc1cc(-c2cccnc2)no1)C1CCCCC1", "Percent Effect": -34.68}, {"smiles": "CNS(=O)(=O)CC1CCCN1C(=O)c1ccc2cc[nH]c2c1", "note": "(stereo not given)", "Percent Effect": -9.261}, {"smiles": "CN(C)S(=O)(=O)N1CCC(c2c(C(N)=O)sc3ccccc23)C1", "note": "(stereo not given)", "Percent Effect": 94.67}, {"smiles": "CC1=N[C@@]2(CC[C@@H]3CN(S(=O)(=O)C4CC4)C[C@@H]32)C(=O)N1CC(C)C", "Percent Effect": 6.738}]}]}
